Reference: ChEMBL document CHEMBL2218924, “A broad activity screen in support of a chemogenomic map for kinase signalling research and drug discovery” (Biochem J, 2013)

target: T1, Myotonin-protein kinase (Homo sapiens) (UniProt Q09013); conditions: at 1 µM
T1 sequence (whole entry): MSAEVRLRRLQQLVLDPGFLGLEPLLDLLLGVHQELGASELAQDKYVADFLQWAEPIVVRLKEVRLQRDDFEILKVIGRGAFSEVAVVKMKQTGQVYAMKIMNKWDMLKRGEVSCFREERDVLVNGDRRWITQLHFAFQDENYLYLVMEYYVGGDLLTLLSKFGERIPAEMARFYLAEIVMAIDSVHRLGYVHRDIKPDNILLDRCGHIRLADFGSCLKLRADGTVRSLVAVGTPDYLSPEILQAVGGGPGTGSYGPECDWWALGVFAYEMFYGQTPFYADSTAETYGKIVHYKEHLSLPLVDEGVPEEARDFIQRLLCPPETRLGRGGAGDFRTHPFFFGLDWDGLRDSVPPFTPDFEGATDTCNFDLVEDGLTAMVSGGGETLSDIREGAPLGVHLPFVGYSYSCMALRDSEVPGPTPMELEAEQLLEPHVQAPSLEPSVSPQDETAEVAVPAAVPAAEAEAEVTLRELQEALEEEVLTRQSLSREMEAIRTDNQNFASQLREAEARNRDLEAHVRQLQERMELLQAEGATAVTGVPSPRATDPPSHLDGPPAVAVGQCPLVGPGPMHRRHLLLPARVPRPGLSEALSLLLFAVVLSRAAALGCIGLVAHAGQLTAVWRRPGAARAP

Compound | residual activity
NC(=O)c1ccc(-c2nc(-c3ccc4c(c3)OCCO4)c(-c3ccccn3)[nH]2)cc1 | 93%
Fc1ccc(-c2nc3n(c2-c2ccncc2)CCS3)cc1 | 87%
Nc1nccc(-c2c(-c3ccc(F)cc3)ncn2C2CCNCC2)n1 | 129%
O=C1NC(=O)C(c2cn(CCCn3ccnc3)c3ccccc23)=C1Nc1ccccc1 | 120%
COc1ccc(COc2ccc(Cc3cnc(N)nc3N)cc2OC)cc1 | 115%
O=c1cc(N2CCOCC2)oc2c(-c3ccccc3)cccc12 | 134%
COc1ccc(Cl)cc1NC(=O)Nc1cc(C)nc2ccccc12 | 94%
COc1ccc(CNC(=O)Nc2ncc([N+](=O)[O-])s2)cc1 | 100%
O=C1Nc2ccccc2/C1=C\c1c(Cl)[nH]c2ccccc12 | 119%
O=C1Cc2c([nH]c3ccc(Br)cc23)-c2ccccc2N1 | 97%
O=C(c1cc2cc(O)ccc2[nH]1)c1cc2cc(O)ccc2[nH]1 | 120%
CN([C@@H](Cc1ccc(OS(=O)(=O)c2cccc3cnccc23)cc1)C(=O)N1CCN(c2ccccc2)CC1)S(=O)(=O)c1cccc2cnccc12 | 135%
COc1ccc(-c2cnc3c(-c4ccsc4)cnn3c2)cc1 | 145%

target: T1, Myotonin-protein kinase (Homo sapiens); conditions: at 10 µM

Compound | residual activity
O=C1C(Cl)=C(N2C(=O)CCC2=O)C(=O)c2ccccc21 | 85%
N#C/C(=C1/Nc2ccccc2S1)c1ccnc(NCCc2cccnc2)n1 | 78%
COc1cc2c(cc1OC)-c1n[nH]c(Nc3cccc(F)c3)c1C2 | 136%
NC(=O)c1ccc(-c2nc(-c3ccc4c(c3)OCCO4)c(-c3ccccn3)[nH]2)cc1 | 97%
Fc1ccc(-c2nc3n(c2-c2ccncc2)CCS3)cc1 | 96%
Nc1nccc(-c2c(-c3ccc(F)cc3)ncn2C2CCNCC2)n1 | 83%
O=c1c(-c2ccc(F)cc2)c(-c2ccncc2)[nH]n1-c1ccc(Cl)cc1 | 99%
O=C1NC(=O)C(c2cn(CCCn3ccnc3)c3ccccc23)=C1Nc1ccccc1 | 124%
COc1ccc(COc2ccc(Cc3cnc(N)nc3N)cc2OC)cc1 | 139%
O=c1cc(N2CCOCC2)oc2c(-c3ccccc3)cccc12 | 130%
CCN1/C(=C/C(C)=O)Sc2ccc(OC)cc21 | 70%
COc1ccc(CNC(=O)Nc2ncc([N+](=O)[O-])s2)cc1 | 80%
O=C1Cc2c([nH]c3ccc(Br)cc23)-c2ccccc2N1 | 83%
O=C(c1cc2cc(O)ccc2[nH]1)c1cc2cc(O)ccc2[nH]1 | 122%
CN([C@@H](Cc1ccc(OS(=O)(=O)c2cccc3cnccc23)cc1)C(=O)N1CCN(c2ccccc2)CC1)S(=O)(=O)c1cccc2cnccc12 | 115%
COc1ccc(-c2cnc3c(-c4ccsc4)cnn3c2)cc1 | 129%
